Measured values taken from PMC5540273 (PLoS ONE, 2017).

What was measured:
Details in all cases: concentration: 1 μM, replicates: in singlicate; n = 1
[1] = system: PAK1
[2] = system: PAK2
[3] = system: PAK3
[4] = system: PAK4
[5] = system: PAK6
[6] = system: PAK7
[7] = system: T1, PCTK1
T1 construct: gene CDK16

[8] = system: T2, PCTK2
T2 construct: gene CDK17

[9] = system: T3, PCTK3
T3 construct: gene CDK18

[10] = system: PDGFRA
[11] = system: PDGFRB
[12] = system: PDPK1
[13] = system: PFTAIRE2
[14] = system: T4, PFTK1
T4 construct: gene CDK14

[15] = system: PHKG1
[16] = system: PHKG2
[17] = system: PIK3C2B
[18] = system: PIK3C2G
[19] = system: PIK3CA
[20] = system: PIK3CB
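Also: KINOMEscan kinase panel screen.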

SMILES | %Inh [1] | %Inh [2] | %Inh [3] | %Inh [4] | %Inh [5] | %Inh [6] | %Inh [7] | %Inh [8] | %Inh [9] | %Inh [10] | %Inh [11] | %Inh [12] | %Inh [13] | %Inh [14] | %Inh [15] | %Inh [16] | %Inh [17] | %Inh [18] | %Inh [19] | %Inh [20]
CCCc1ccc(S(=O)(=O)NC2CCN(c3ccnc(Nc4ccc(OC)cc4)n3)C2)cc1 (stereo not shown) [GSK1379737] | 11% | 9% | 100% | 0% | 0% | 0% | 0% | 0% | 0% | 0% | 51% | 0% | 5% | 0% | 0% | 0% | 0% | 0% | 0% | 0%
Cn1ccc2ncnc(Nc3ccc(Oc4cccc(Cl)c4)c(Cl)c3)c21 | 18% | 0% | 9% | 19% | 0% | 0% | 24% | 26% | 0% | 26% | 4% | 22% | 24% | 0% | 0% | 10% | 0% | 28% | 10% | 60%
O=C(Nc1ccccc1F)NC1CCN(c2ccnc(Nc3ccc(F)cc3)n2)C1 (stereo not shown) [GSK1379722] | 2% | 16% | 0% | 0% | 0% | 0% | 6% | 0% | 18% | 0% | 8% | 14% | 7% | 14% | 13% | 0% | 0% | 0% | 0% | 0%
CS(=O)(=O)CCNCc1ccc(-c2ccc3ncnc(Nc4ccc(OCc5ccccc5)c(Cl)c4)c3c2)o1.Cl [GW574783] | 0% | 0% | 7% | 0% | 0% | 0% | 0% | 0% | 0% | 0% | 14% | 17% | 0% | 0% | 13% | 0% | 38% | 0% | 0% | 0%
O=C(NCCCN1CCCC1=O)c1cnc(NCc2cc(Cl)ccc2Cl)nc1NC1CCNCC1 | 5% | 0% | 0% | 3% | 0% | 0% | 0% | 0% | 10% | 0% | 0% | 7% | 0% | 7% | 0% | 1% | 0% | 0% | 0% | 0%
Cc1cc(N2CCC(NS(=O)(=O)c3ccc(F)cc3)CC2)nc(Nc2cccc(C#N)c2)n1.O=C(O)C(F)(F)F [GSK1653537] | 0% | 19% | 6% | 0% | 0% | 0% | 0% | 0% | 18% | 0% | 0% | 15% | 10% | 9% | 17% | 0% | 0% | 6% | 0% | 2%
CC(C)(C)c1ccc(-n2cnc3c(N)ncnc32)cc1 [SKF-97263] | 9% | 0% | 22% | 0% | 0% | 0% | 0% | 0% | 30% | 13% | 31% | 5% | 16% | 32% | 0% | 0% | 100% | 12% | 100% | 0%
FC(F)(F)c1cc(Nc2nccc(-c3c(-c4ccc(Cl)cc4)nn4ncccc34)n2)ccc1Cl [GW829351] | 0% | 17% | 0% | 0% | 0% | 0% | 0% | 0% | 0% | 0% | 3% | 0% | 0% | 0% | 0% | 0% | 0% | 0% | 0% | 0%
Nc1n[nH]c2nnc(-c3ccccc3)cc12 [SB-517389] | 12% | 8% | 0% | 0% | 0% | 2% | 7% | 20% | 15% | 0% | 5% | 0% | 17% | 24% | 0% | 1% | 0% | 0% | 0% | 0%
c1ccc(-c2ccc3c(-c4ccnc(Nc5ccc6c(c5)OCCO6)n4)cnn3n2)cc1 [GW818941] | 6% | 28% | 18% | 0% | 83% | 0% | 0% | 7% | 0% | 8% | 4% | 17% | 5% | 19% | 0% | 0% | 0% | 11% | 0% | 0%
CNc1nccc(-c2c(-c3ccc(F)cc3)ncn2CCCN2CCOCC2)n1 [SB-222516] | 65% | 85% | 0% | 0% | 0% | 0% | 0% | 0% | 0% | 0% | 4% | 0% | 9% | 0% | 0% | 0% | 0% | 3% | 0% | 6%
